Several values for one entry are separate records, joined by “and”; a condition that tells them apart may be missing. Equal values may be shown once. Records with an inconclusive call do not appear. Some structures have more than one record in an assay (separate samples or runs), and their calls can disagree. Activity calls are given as the source filed them. Calls follow the shape of the full dose curve.
% is scaled to controls: 0 for no effect and ±100 for the full control effect; potency is read from the fitted curve at half-maximal effect.

This assay deals with Muscarinic acetylcholine receptor M1 (Homo sapiens) (UniProt P11229). Kind of assay: Cholinergic receptor muscarinic 1 (CHRM1) small molecule antagonists, cell-based qHTS assay (AID 1963588). Also: nearly all actives have a fitted effect of over 40% in size. Conditions: CHRM1-CHO antagonist mode, calcium flux fluorescence; series mostly up to 61.5 µM; activity, negative = inhibition: at the top concentration. From the text: National Center for Advancing Translational Sciences [NCATS]
Chain of Muscarinic acetylcholine receptor M1 (Homo sapiens) (P11229 whole entry, looked up): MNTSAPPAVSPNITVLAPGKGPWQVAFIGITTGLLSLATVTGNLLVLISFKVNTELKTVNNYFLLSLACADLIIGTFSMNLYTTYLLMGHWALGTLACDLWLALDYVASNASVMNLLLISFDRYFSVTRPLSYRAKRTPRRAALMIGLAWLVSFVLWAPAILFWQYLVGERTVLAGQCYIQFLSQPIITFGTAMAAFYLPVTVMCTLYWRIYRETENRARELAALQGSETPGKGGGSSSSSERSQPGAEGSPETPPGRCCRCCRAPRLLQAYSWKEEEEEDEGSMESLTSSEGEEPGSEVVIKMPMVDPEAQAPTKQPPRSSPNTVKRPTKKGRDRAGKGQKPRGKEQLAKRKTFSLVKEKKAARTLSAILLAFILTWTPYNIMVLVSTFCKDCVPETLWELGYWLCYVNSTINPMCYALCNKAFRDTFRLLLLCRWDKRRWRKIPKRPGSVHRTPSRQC
Division of Preclinical Innovation [DPI]
U.S. Environmental Protection Agency [EPA]
National Institutes of Environmental Health Sciences [NIEHS]
National Toxicology Program [NTP]
U.S. Food and Drug Administration [FDA]
The CHRM1 is a muscarinic receptor. This receptor plays a crucial role in learning and memory processes and has long been identified as a promising therapeutic target for the improvement of cognitive decline in Alzheimer's disease (AD). The CHRM1-CHO cell line stably expressing human muscarinic acetylcholine receptor M1 (CHRM1) can be used for screening agonists and antagonists of interactions between CHRM1 and its ligands. The CHRM1-CHO Calcium Flux Assay is a homogeneous fluorescence-based assay for detecting the intracellular calcium level using FDSS kinetic plate reader system.
Tox21 Assay Protocol Summary:
CHRM1-CHO cells were dispensed at 1000 cells/3uL/well in 1536-well black-clear bottom plates using a Multidrop Dispenser. After the assay plates were incubated at a 37 C/5% CO2 incubator for 18 h, 3 uL of Dye Loading Buffer was transferred to the assay plate by a Flying Reagent Dispenser. The assay plates were incubated at 37 C for 1h. For antagonist mode, 23 nL of compounds dissolved in DMSO, positive controls or DMSO only was transferred to the assay plate by a pin tool. After 5 min incubation at room temperature, 1.5 uL of acetylcholine at 50nM was added to each well. The fluorescence intensity in the plates was measured using FDSS 7000EX kinetic plate reader for 3 min at 1 sec intervals. Each test compound was measured at 15 concentrations in three independent runs.
As for `NC(=O)Nc1ccc(Cl)cc1`, the “activity, negative = inhibition” value is -8.91% (inactive).

On to `C1C[C@@H]2[C@H]3CC[C@H](C3)[C@@H]2C1`, for which the “activity, negative = inhibition” value is -22.1% (inactive).

Turning to `CCCCOC(=O)CCCCCCCC(=O)OCCCC`, the “activity, negative = inhibition” value was 15.3% (inactive).

On to `O=S(=O)(O)c1cccc2c(S(=O)(=O)O)cccc12`, for which the “activity, negative = inhibition” value was 7.29% (inactive).

Regarding `CC(C)C(=O)C(C)C`, the “activity, negative = inhibition” value is 2.89% (inactive).

As to `COc1ccc2c(c1)CCCC2=O`, the “activity, negative = inhibition” value was 5.32% [at 28.3 µM] (inactive).

For the compound `CCCCCCCCCCCCCC[P+](CCCC)(CCCC)CCCC`, the Potency result was “inactive and 9.42 µM (active)”.

With `CC(C)(C)OCC1CO1` (stereo not given), the “activity, negative = inhibition” value is -27.9% (inactive).

Consider `CCCCCCCCCCCCCCCC(=O)NCCO`, for which the “activity, negative = inhibition” value was -12% [at 28.3 µM] (inactive).

On to `CC(C)C1CCC(O)CC1` (stereo not given), for which the “activity, negative = inhibition” value is -15.6% (inactive).

With `C=C(c1ccc(C(=O)O)cc1)c1cc2c(cc1C)C(C)(C)CCC2(C)C`, the Potency entry was “inactive and 18.3 µM (active)”.

In the case of `Clc1cc(Cl)c(Cl)c(Cl)c1Cl`, the “activity, negative = inhibition” value is -4.21% (inactive).

Take `CCC(N)(CO)CO`: the “activity, negative = inhibition” value is 25.9% (inactive).

Consider `Cc1ccc(N)cc1[N+](=O)[O-]`, for which the “activity, negative = inhibition” value is 3.52% (inactive).

`CC1(C)[C@H](C(=O)OCc2cccc(Oc3ccccc3)c2)[C@@H]1C=C(Cl)Cl`: the “activity, negative = inhibition” value is -6.78% (inactive).

`CCCOC(=O)C(C)O` (stereo not given): the “activity, negative = inhibition” value was -18.3% (inactive).

On to `CCCCN(CCO)CCO`, for which the “activity, negative = inhibition” value is 8.77% (inactive).

In the case of `O=C1OCCO1`, the “activity, negative = inhibition” value was 23.4% (inactive).

With `CCC(=O)OC(C)c1ccccc1` (stereo not given), the “activity, negative = inhibition” value was 6.38% (inactive).

On to `CCC(C)C1CCCCC1=O` (stereo not given), for which the “activity, negative = inhibition” value is 23.7% (inactive).

As for `O=Nc1ccc(NO)cc1`, the “activity, negative = inhibition” value is 33.7% (inactive).

Regarding `CCCCC(CC)C(=O)OCCOCCOCCOC(=O)C(CC)CCCC` (stereo not given), the Potency entry is “inactive”.

As to `O=C(O)c1cc(O)c(O)c(O)c1`, the “activity, negative = inhibition” value was 17.4% [at 28.3 µM] (inactive).

As to `OCCCCCCCl`, the “activity, negative = inhibition” value was -10.6% (inactive).

As to `Cc1ccc(C2OC[C@@H]3OC(c4ccc(C)cc4)O[C@H]([C@H](O)CO)[C@@H]3O2)cc1` (stereo not given in full), the “activity, negative = inhibition” value was 13.5% (inactive).

Regarding `O=C(COc1ccc(Cl)cc1)N1CCN(Cc2ccc3c(c2)OCO3)CC1`, the Potency was 37.5 µM (active) and inactive.

Turning to `Cc1cccc(C)c1NC(=O)CN1CCCCCC1`, the “activity, negative = inhibition” value was 6.91% [at 28.3 µM] (inactive).

Take `CSc1cnccn1`: the “activity, negative = inhibition” value was -1.73% (inactive).

`O=C(O)c1ccccc1OP(=O)(O)O`: the “activity, negative = inhibition” value was 2.89% [at 28.3 µM] (inactive).

`COc1ccc(C)cc1`: the “activity, negative = inhibition” value was 25.4% (inactive).

With `CCOc1ccccc1OCC`, the “activity, negative = inhibition” value is -4.26% (inactive).

As for `CC(=O)CC(=O)Nc1ccc2[nH]c(=O)[nH]c2c1`, the “activity, negative = inhibition” value is 29.5% (inactive).

As for `CCCC(=O)OCC(COC(=O)CCC)OC(=O)CCC`, the “activity, negative = inhibition” value is -11.1% (inactive).

In the case of `COC(OC)C(C)c1ccccc1` (stereo not given), the “activity, negative = inhibition” value is 6.43% (inactive).

With `O=C(O)CNC(=O)c1ccc(CO)o1`, the “activity, negative = inhibition” value is -10.1% (inactive).

As for `Cc1cc(C)c(C)c(O)c1`, the “activity, negative = inhibition” value was 0.613% (inactive).

Regarding `O=C(Cn1ccnc1[N+](=O)[O-])NCc1ccccc1`, the “activity, negative = inhibition” value is 11.9% [at 28.3 µM] (inactive).

`CCC(C)SSC(C)CC` (stereo not given): the “activity, negative = inhibition” value was -11.8% (inactive).

Turning to `Nc1cccc(N)n1`, the Potency result is “inactive”.

Turning to `C=C1C[C@]23C[C@@]1(O)CC[C@H]2[C@@]12C=C[C@H](O)[C@@](C)(C(=O)O1)[C@H]2[C@@H]3C(=O)O`, the Potency entry is “inactive”.

The values above are taken from PubChem BioAssay (Tox21).
